The text below walks through data of PubChem BioAssay AID743446 (Broad Institute, 2014).

Entries with a potency or affinity are not part of this list. Unmarked numbers belong to inactive results. How the calls were made is not given here.

This assay can be described thus: viability loss in HEK293 cells – cell-based, plate reader, cherry-picked samples, cytotoxicity control, dose response (AID 743446). The conditions noted are these: stronger effect = lower value; at 26 µM unless noted.
As for `COC(=O)c1ccc2nc(-c3cccc(N)c3)cn2c1`, the max activity is 9.42% [at 0.195 µM].
With `O=C(NCCc1ccccc1)c1ccc2c(c1)OCO2`, the max activity was 21.8% [at 12 µM].
Next, `Cc1ccc(-c2cc(C(=O)N(C)Cc3cnn(C)c3C)c3cc(Br)ccc3n2)cc1`: -9.48%.
Next, `C[C@H]1CN([C@@H](C)CO)C(=O)c2cc(C#CCc3ccccc3)cnc2O[C@H]1CN(C)Cc1ccccc1`: 13.9% [at 3 µM]; `COC(=O)c1c(N)sc(C(=O)NCCc2ccccc2)c1C`: 16.2% [at 3 µM]; `COC(=O)c1ccc(Nc2cc(C)nc3ccc(C)cc23)cc1`: -31.7% [at 12 µM].
Next, `Cc1ccc(NC(=O)c2sc3ccccc3c2Cl)nc1`: 24.8% [at 12 µM].
For the molecule `CC(C)c1nnc(NC(=O)c2ccc3c(c2)OCO3)s1`, the max activity is 30.9% [at 0.38 µM].
Take `COc1ccc(-c2noc(CCC(=O)N3CCN(c4ccc(Cl)cc4)CC3)n2)cc1`: the max activity is 26.2% [at 12 µM].
Turning to `C[C@@H]1CN([C@H](C)CO)C(=O)c2cc(NC(=O)Nc3cccc4ccccc34)ccc2O[C@@H]1CN(C)C(=O)Nc1ccccc1`, the max activity is 29.1% [at 0.8 µM].
Turning to `Cc1oc(-c2ccc3c(c2)OCCO3)cc1C(=O)O`, the max activity is -18.6%.
With `C[C@H](CO)N1C[C@H](C)[C@H](CN(C)C(=O)Nc2ccccc2)OCCCC[C@H](C)Oc2ccc(NC(=O)CCC(F)(F)F)cc2C1=O`, the max activity is -24.3% [at 0.195 µM].
Turning to `C[C@@H]1CN([C@@H](C)CO)C(=O)c2cccc(NC(=O)c3ccc(-c4nccs4)cc3)c2O[C@@H]1CN(C)C(=O)Nc1ccc(C(F)(F)F)cc1`, the max activity is -9.8%.
In the case of `O=C(Nc1cc(S(=O)(=O)Nc2ccccc2Cl)ccc1O)c1ccc(F)cc1F` it was -13.9% [at 0.8 µM]; in that of `O=C(c1ccc2c(c1)OCCO2)C1CCN(S(=O)(=O)c2ccc(F)cc2)CC1`, 25.1% [at 0.1 µM].
In the case of `O=C(C[C@@H]1C[C@H]2c3cc(NC(=O)c4ccc5c(c4)OCO5)ccc3O[C@H]2[C@@H](CO)O1)NCc1ccc(Oc2ccccc2)cc1` it was -15.7% [at 0.05 µM]; in that of `CCOC(=O)c1cn2nc(N3CCCCC3)ccc2n1`, -14% [at 3 µM].
Next, `C[C@@H]1CN([C@H](C)CO)C(=O)c2c(c3ccccc3n2C)-c2ccccc2CO[C@H]1CN(C)S(=O)(=O)c1cn(C)cn1`: 11.7% [at 12 µM]; `O=C(O)c1cccc(-c2noc(-c3cccc(Cl)c3)n2)c1`: 9.55%; `CCn1c(C)cc(C(=O)CN2C(=O)c3ccccc3S2(=O)=O)c1C`: -18.9% [at 6 µM].
Take `Cc1ccc2nc(-c3ccc(NC(=O)C4CCCO4)cc3)[nH]c2c1` (stereo not drawn): the max activity is 41.8%.
Next, `O=C(C[C@H]1CC[C@H](NS(=O)(=O)c2cccc(F)c2)[C@@H](CO)O1)N1CCCCC1`: 20.1% [at 0.05 µM]; `COc1ccc(-c2cn3cc(C)ccc3n2)cc1F`: 44.7% [at 12 µM]; `Clc1ccc(-n2ncc3c(N4CCCC4)ncnc32)cc1`: 13.4%.
`CC(C)(C)c1ccc(C(=O)NCCOc2ccccc2F)cc1`: the max activity is 23.5%.
Turning to `O=C(Nc1cccc(-c2ccc(N3CCCCC3)nn2)c1)C(F)(F)F`, the max activity is -33.5% [at 3 µM].
In the case of `O=C(Nc1ccc(Cl)cc1)Nc1cccc(C(=O)O)c1` it was -10.1%; in that of `COCCn1c(C)cc(C(=O)CSc2nnc3ccccn23)c1C`, -15% [at 6 µM].
Next, `O=C(Nc1cccnc1)c1cc(-c2ccc3c(c2)OCO3)on1`: 26.9% [at 12 µM]; `COc1ccc(C(=O)Nc2nnc(-c3ccco3)s2)cc1`: -21.3% [at 3 µM]; `C[C@H](CO)N1C[C@H](C)[C@H](CN(C)Cc2ccncc2)Oc2ncc(C#CCC3CCCCC3)cc2C1=O`: 18.1% [at 3 µM].
In the case of `C[C@H](CO)N1C[C@H](C)[C@H](CN(C)C(=O)Nc2cccc3ccccc23)OCCCC[C@H](C)Oc2ccc(NC(=O)CCC(F)(F)F)cc2C1=O` it was 78.9%; in that of `CCN(C(=O)COC(=O)C12CC3CC(CC(O)(C3)C1)C2)c1c(N)n(Cc2ccccc2)c(=O)[nH]c1=O`, 34% [at 0.1 µM].
Regarding `COc1ccc2nc(NC(=O)c3ccccc3F)sc2c1`, the max activity was 34.9% [at 3 µM].
In the case of `C[C@H]1CCCCO[C@@H](CN(C)C(=O)Nc2ccc(F)cc2)[C@@H](C)CN([C@@H](C)CO)C(=O)c2cc(NC(=O)C3CCCCC3)ccc2O1` it was -14.5% [at 6 µM]; in that of `O=C(O)c1ccc(Nc2nc3c(s2)CCCC3)cc1`, 49.8% [at 12 µM].
Regarding `COc1ccc(S(=O)(=O)Nc2ccc3c(c2)C(=O)N([C@@H](C)CO)C[C@@H](C)[C@H](CN(C)C(=O)Nc2cccc4ccccc24)OCCCC[C@H](C)O3)cc1`, the max activity was 35.8% [at 12 µM].
For the molecule `Cc1ccc2nc(-c3ccc(Br)cc3)cn2c1`, the max activity was 0% [setting not given].
